Compound activity deposited in PubChem by National Center for Advancing Translational Sciences (NCATS).
Only a selection was taken, and hits are over-represented in it overall.
Marburg entry inh: Marburg virus entry inhibition; Potency, µM (top dose mostly 37.8 µM), without a hit: at the highest dose activity change, negative = inhibition, hits mostly inhibitors; AID 540276; actives 1.8% (n = 300,000); Marburg virus pseudotyped entry inhibition, cell reporter; calls by dose curve; tested in HEK293 cells; also: potency is read from the fitted curve at half-maximal effect; % is scaled to controls: 0 for no effect and ±100 for the full control effect
LASV entry inh: inhibitors of Lassa virus binding or cell entry; Lassa virus pseudotype entry inhibition, cell reporter; Potency, µM (titrated, usually from 37.9 µM), for the others: at the highest dose activity change, negative = inhibition, usual class: inhibitors; actives 1.2% (n = 300,000); calls by dose curve; tested in HEK293 cells; also: potency is read from the fitted curve at half-maximal effect; % is scaled to controls: 0 for no effect and ±100 for the full control effect; nearly all actives have a fitted effect of over 50% in size
AMA1-RON2 inh: AMA1-RON2 (P. falciparum) interaction inhibition | AID 720542 | actives 0.2% (n = 360,000) | AlphaScreen AMA1-biotinylated RON2 peptide binding | Potency, µM (highest dose often 58.2 µM), without a hit: at the top dose activity change, negative = inhibition, actives largely listed as inhibitors; active = well fitted inhibition curve with a large enough effect; inconclusive = small, poorly fitted or top-dose-only effect; inactive = no such curve, though single readings can be large or run the other way;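 also: potency is read from the fitted curve at half-maximal effect; 0% = vehicle wells and -100% = peptide control; nearly all actives have a fitted effect of over 45% in size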
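AMA1 (3D7) with his tag at 25 nM final met compounds first, then biotinylated RON2 peptide at 25 nM; detection used donor plus acceptor beads, 10 µg/mL apiece, read by AlphaScreen after 30 min at room temperature.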
Shiga inhibitor: inhibitors of Shiga toxin in Vero cells | actives 9.2% (n = 290,000) | inhibition, % at 38.7 µM | Vero cells, Shiga toxin protein synthesis inhibition reporter; in the data active = inhibition mostly above about 28%, no sharp cut-off; inactive = mostly below about 43%; also: 0% is about no effect
CHX counter: affects cycloheximide protein synthesis inhibition readout, counter-screen. max response, %. actives 12% (n = 300,000). cell reporter, cycloheximide protein synthesis inhibition counterscreen; in the data active = max response mostly above about 13%, no sharp cut-off; inactive = mostly below about 14%; also: read at 38.3 µM for the half of the compounds with a filed dose; 0% is about no effect
* marks the source's active call; other numbers are inactive results; ? = inconclusive; nt = not tested or not shown; [ ] = another dose, or the depositor's remark.

SMILES | Marburg entry inh | LASV entry inh | AMA1-RON2 inh | Shiga inhibitor | CHX counter
CCOC(=O)Cn1cc(C(=O)c2ccccc2F)c2ccccc21 | 6% | 1% | -17% | 45 | 17*
CCOC(=O)NC(=O)CSc1nc(C)cc(C(F)(F)F)c1C#N | 3% | 20% | 1% | 84* | 31*
CCc1cc2c(cc3c(=O)n(CC(=O)NC4CCCCC4)nc(CC)n32)s1 | -16%[46.1 µM] | nt | nt | nt | nt
Cc1nc(S[C@@H]2C=CS(=O)(=O)C2)n[nH]1 | 0% | nt | nt | nt | nt
Cc1ccc(C(=O)Nc2ccccc2)cc1S(=O)(=O)Nc1ccccc1 | ? | -4%[46.1 µM] | nt | nt | nt
Cc1ccc(CNC(=O)CN(c2ccc(Cl)cc2)S(C)(=O)=O)cc1 | nt | nt | -1% | nt | 12*
CCCc1nnc(NC(=O)Nc2ccccc2OC)s1 | ? | -21% | 10% | 9 | 13
Cc1cc(N2CCOCC2)nc2cc(O)ccc12 | nt | nt | 10% | 54* | 37*
N/C(=C\C(=O)c1cc(Cl)ccc1O)C(Cl)(Cl)Cl | nt | nt | -1% | 24 | 13*
CCN(CC)C(=S)SCC(=O)Nc1ccc(F)cc1 | ? | ? | -16% | 12 | 14
COc1cccc(C(=O)Nc2ccc3[nH]c(=O)[nH]c3c2)c1OC | -15%[46.1 µM] | nt | -8% | 54* | 8
c1ccc2c(c1)oc1c(-c3ccc4nccn4c3)cccc12 | nt | nt | -10% | nt | nt
CCN1CCN(c2cc(=O)n3ccccc3n2)CC1 | 0%[46.1 µM] | nt | -4% | -5 | -3
Cc1nc2sc3c(c2c(=O)n1/N=C/c1ccco1)CCCC3 | -8% | 5% | -2% | -20 | 16
CN1CCN(c2nc(-c3ccccc3)nc(-c3ccc(F)cc3)c2C#N)CC1 | 11µM* | -13%[46.1 µM] | ? | -3 | -3
COc1ccccc1C(=O)C1CCCN(C(=O)Nc2ccccc2F)C1 (stereo not given) | ? | -9%[46.1 µM] | 2% | 73* | 28*
O=C(/C=C/c1ccc(Cl)cc1)Nc1nc(-c2cccs2)ns1 | 4%[46.1 µM] | -5%[46.1 µM] | nt | nt | nt
CCOc1ccc(-c2nc(CSCC(=O)N3CCN(c4cccc(OC)c4)CC3)c(C)o2)cc1 | 2% | nt | -24% | 75* | 16*
CCCn1c(=O)c2sccc2n2c(CCCC(=O)N3CCN(c4ccccc4)CC3)nnc12 | nt | 8%[46.1 µM] | nt | nt | nt
Cn1c(=O)[nH]c(=O)c2c1nc(N1CCCCC1)n2C/C=N/Nc1ccc(C(=O)O)cc1 | nt | nt | -4% | 46 | 62*
CSc1nc2ccc3nc(NC(=O)c4ccc(C)cc4)sc3c2s1 | nt | nt | 1% | 10 | 5
CCN1CCN(c2cc(C)c3cc(NC(=O)c4cccc(OC)c4)ccc3n2)CC1 | nt | nt | -8% | 39* | 31*
CCCCSc1nnc(-c2ccc(C)cc2)n1C | 25% | ? | -8% | 104* | 40*
COc1ccc(-n2nc(C(=O)N3CCN(c4cccc(C(F)(F)F)c4)CC3)c3c4ccccc4n(C)c3c2=O)cc1Cl | 14%[46.1 µM] | 2%[46.1 µM] | nt | nt | nt
CCOCCc1nn2c(=O)cc(COC(=O)C(CC)c3ccccc3)nc2s1 (stereo not given) | nt | 2%[46.1 µM] | nt | nt | nt
SMILES | Marburg entry inh | LASV entry inh | AMA1-RON2 inh | Shiga inhibitor | CHX counter
Cc1cc(C(=O)N/N=C2\CCCC(C)C2)n[nH]1 (stereo not given) | 14% | 0% | 34% | 47 | 55*
CC(Cc1ccccc1)C(=O)Nc1ccccc1 (stereo not given) | 7% | 20% | 0% | 9 | 7
CCOc1ccc(-c2csc(-c3nc(-c4ccc(Br)s4)cs3)n2)cc1 | 3%[46.1 µM] | 6%[46.1 µM] | nt | nt | nt
Cc1c(NS(=O)(=O)c2ccc(C(C)(C)C)cc2)c(=O)n(-c2ccccc2)n1C | -6%[46.1 µM] | -2%[46.1 µM] | nt | nt | nt
CC[C@]12c3[nH]c4ccc(Cl)cc4c3CCN1C(=O)[C@@H](CC(=O)NC/C=C(\C)CCC=C(C)C)C[C@@H]2C(=O)N1CCN(C(=O)c2ccco2)CC1 | 0% | nt | -23% | nt | nt
COc1ccc(CC(=O)Nc2sccc2C#N)cc1S(=O)(=O)N1CCOCC1 | -3% | ? | 2% | nt | nt
CC(=O)Oc1ccc(C(=O)NCCc2ccccc2)cc1 | ? | 7.1µM* | 0% | 36 | 15*
Cn1cnc2cc(NC(=O)COc3ccccc3)ccc21 | 6%[46.1 µM] | ? | -8% | 76* | 38*
N#C/C(=C/C=C/c1ccccc1)C(=O)Nc1ccccc1 | 2.9µM* | ? | -3% | 23 | 6
Cc1c(NC(=O)c2ccc(COc3ccc4ccccc4c3)o2)c(=O)n(-c2ccccc2)n1C | ? | 10% | -11% | 91* | 31*
S=C(NCCc1ccccc1)N1CCCC1 | 6% | ? | 4% | nt | nt
O=C(/C=C/Nc1ccccc1Oc1ccccc1)c1ccco1 | ? | ? | -25% | 119* | 51*
O=C(N/N=C/c1ccc(Cl)s1)C(O)c1ccccc1 (stereo not given) | nt | nt | -2% | 16 | 7
Cc1ccc(-n2c(C)cc(/C=N/NC(=O)c3ccncc3)c2C)cc1 | -2% | 4% | 14% | 18 | 25*
